Source: ChEMBL document CHEMBL3988442, “University of Dundee, Small-Polar-MMV Screening Library” (2021)
For some of these results: Potency and affinity values are given separately.

Legend:
Design in all cases: scale not given: direction of the effect not stated beside the values
[1] = target: Protein translocase subunit SecA (Escherichia coli (strain K12)) (UniProt P10408); assay: Assay to Identify E. coli SecA ATPase Inhibitors; format: functional; conditions: 30 µM
[2] = target: T1, Ubiquitin-activating enzyme e1, putative (Leishmania donovani (strain BPK282A1)) (UniProt E9BSI1); assay: Leishmania donovani Ubiquitin Activating Enzyme (LdE1); format: functional; conditions: 30 µM
T1 sequence (whole entry): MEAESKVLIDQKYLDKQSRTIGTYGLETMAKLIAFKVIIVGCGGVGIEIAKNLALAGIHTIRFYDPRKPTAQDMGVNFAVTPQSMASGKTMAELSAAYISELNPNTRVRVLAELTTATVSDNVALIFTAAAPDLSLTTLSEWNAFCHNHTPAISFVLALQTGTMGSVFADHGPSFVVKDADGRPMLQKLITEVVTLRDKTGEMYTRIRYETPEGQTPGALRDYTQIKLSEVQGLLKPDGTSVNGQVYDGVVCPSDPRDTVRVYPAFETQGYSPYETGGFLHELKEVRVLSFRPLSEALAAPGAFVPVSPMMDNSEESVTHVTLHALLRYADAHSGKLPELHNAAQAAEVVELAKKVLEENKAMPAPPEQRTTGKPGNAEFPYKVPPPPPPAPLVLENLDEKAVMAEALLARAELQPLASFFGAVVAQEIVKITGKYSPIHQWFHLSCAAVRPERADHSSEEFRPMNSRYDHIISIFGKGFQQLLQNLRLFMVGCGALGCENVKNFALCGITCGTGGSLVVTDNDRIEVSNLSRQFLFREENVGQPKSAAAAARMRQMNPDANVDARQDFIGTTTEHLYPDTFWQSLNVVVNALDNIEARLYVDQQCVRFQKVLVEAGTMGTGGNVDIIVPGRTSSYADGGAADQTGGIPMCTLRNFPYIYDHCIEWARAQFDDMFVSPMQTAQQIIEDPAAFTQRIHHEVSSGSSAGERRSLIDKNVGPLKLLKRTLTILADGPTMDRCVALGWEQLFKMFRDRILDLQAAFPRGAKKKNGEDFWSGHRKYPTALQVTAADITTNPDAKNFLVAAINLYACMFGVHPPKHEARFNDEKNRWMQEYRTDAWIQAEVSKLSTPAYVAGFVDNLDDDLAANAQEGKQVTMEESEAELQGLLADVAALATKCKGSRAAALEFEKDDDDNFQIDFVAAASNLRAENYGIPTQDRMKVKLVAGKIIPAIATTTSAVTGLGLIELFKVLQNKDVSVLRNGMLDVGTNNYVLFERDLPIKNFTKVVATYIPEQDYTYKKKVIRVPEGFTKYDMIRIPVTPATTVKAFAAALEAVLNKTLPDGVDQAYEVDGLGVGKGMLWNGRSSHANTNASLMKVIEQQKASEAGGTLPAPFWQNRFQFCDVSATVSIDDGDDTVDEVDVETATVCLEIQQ

[3] = target: AMP-activated protein kinase, AMPK (Homo sapiens) (UniProt P54646+O43741+P54619+Q9UGJ0+Q9Y478+Q13131+Q9UGI9); assay: AMP-dependent Kinase enzyme assay. An in vitro enzyme assay that detects ADP turnover that is directly proportional to AMPK activity. This uses naive AMPK that is activated during the assay with MK-8722; format: functional; conditions: 30 µM
[4] = target: Sialic acid-binding Ig-like lectin 9 (Homo sapiens) (UniProt Q9Y336); assay: Hs-Siglec9 ALPHAscreen SOP 20170721; conditions: 10 µM
[5] = system: Trypanosoma cruzi; assay: Trypanosoma cruzi phosphomannomutase and mannose-1-phosphate guanylyltransferase assay; format: functional; conditions: 10 µM
[6] = target: T2, Arginase-2, mitochondrial (Homo sapiens) (UniProt P78540); assay: in vitro enzyme assay to detect the production of urea directly proportional to the activity of Arginase II; format: functional; conditions: 33.3 µM; also: in the data most compounds retested in dose-response had high values
T2 sequence (whole entry): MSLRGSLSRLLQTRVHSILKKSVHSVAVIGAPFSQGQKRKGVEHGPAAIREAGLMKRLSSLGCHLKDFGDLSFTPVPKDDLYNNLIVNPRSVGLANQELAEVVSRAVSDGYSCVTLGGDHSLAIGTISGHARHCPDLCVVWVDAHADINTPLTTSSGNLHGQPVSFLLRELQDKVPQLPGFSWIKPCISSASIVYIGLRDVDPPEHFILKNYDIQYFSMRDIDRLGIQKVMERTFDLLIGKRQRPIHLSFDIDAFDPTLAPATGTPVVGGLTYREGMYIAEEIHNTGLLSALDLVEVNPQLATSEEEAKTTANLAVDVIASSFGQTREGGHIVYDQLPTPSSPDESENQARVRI

[7] = target: T3, Proteasome subunit beta (Trypanosoma cruzi) (UniProt O96673); assay: Trypanosoma cruzi proteasome chymotrypsin-like activity (TcProtChymo) assay.; also: in the data most compounds retested in dose-response had high values; format: functional; conditions: 9.37 µM
T3 sequence (whole entry): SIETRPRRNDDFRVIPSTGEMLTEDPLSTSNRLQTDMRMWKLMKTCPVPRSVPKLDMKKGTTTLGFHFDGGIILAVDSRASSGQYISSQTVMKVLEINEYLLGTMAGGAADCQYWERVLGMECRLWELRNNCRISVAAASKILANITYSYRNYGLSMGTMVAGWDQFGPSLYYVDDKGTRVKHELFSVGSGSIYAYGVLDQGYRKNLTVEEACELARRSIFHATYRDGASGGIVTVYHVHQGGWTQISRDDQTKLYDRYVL

[8] = organism: Homo sapiens; assay: To identify inhibition of the IFN signalling (Jak-Stat) pathway via expression of an eGFP reporter gene under the control of an IFN-stimulated response element (ISRE) containing MxA promoter.; format: functional; conditions: 30 µM
[9] = target: T4, Tyrosyl-tRNA synthetase, putative (Trypanosoma cruzi (strain CL Brener)) (UniProt Q4DSP6); assay: Trypanosoma cruzi tyrosyl tRNA synthetase (TcYRS) _High Tyrosine SOP; format: functional; conditions: 30 µM; also: in the data most compounds retested in dose-response had high values
T4 sequence (whole entry): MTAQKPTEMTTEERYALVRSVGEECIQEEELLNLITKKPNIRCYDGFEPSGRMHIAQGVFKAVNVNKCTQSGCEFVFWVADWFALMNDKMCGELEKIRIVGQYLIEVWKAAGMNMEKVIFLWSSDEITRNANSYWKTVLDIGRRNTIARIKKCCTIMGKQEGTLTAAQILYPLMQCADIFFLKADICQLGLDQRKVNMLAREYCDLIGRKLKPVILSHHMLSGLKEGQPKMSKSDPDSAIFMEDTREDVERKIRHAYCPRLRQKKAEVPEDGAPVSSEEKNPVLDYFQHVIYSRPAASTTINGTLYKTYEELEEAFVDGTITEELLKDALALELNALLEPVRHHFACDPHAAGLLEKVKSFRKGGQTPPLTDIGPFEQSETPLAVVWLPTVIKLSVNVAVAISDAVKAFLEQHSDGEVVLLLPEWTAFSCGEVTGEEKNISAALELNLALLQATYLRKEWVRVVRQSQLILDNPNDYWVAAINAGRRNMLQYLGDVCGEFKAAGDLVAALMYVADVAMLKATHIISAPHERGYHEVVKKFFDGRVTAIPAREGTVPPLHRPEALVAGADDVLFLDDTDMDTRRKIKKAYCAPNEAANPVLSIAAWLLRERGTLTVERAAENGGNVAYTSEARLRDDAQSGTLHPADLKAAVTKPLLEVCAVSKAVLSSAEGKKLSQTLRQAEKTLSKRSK

[10] = target: T4, Tyrosyl-tRNA synthetase, putative (Trypanosoma cruzi (strain CL Brener)); assay: Trypanosoma cruzi tyrosyl tRNA synthetase (TcYRS) SOP; format: functional; conditions: 30 µM
[11] = target: Chromo domain-containing protein 1 (Saccharomyces cerevisiae (strain ATCC 204508 / S288c) (Baker's yeast)) (UniProt P32657); assay: ScCHD-1 Enzyme Inhibition Assay; format: functional; conditions: 30 µM; also: in the data most compounds retested in dose-response had high values
Chromo domain-containing protein 1 (Saccharomyces cerevisiae (strain ATCC 204508 / S288c) (Baker's yeast)), sequence (P32657 whole entry, the tested form may be a part): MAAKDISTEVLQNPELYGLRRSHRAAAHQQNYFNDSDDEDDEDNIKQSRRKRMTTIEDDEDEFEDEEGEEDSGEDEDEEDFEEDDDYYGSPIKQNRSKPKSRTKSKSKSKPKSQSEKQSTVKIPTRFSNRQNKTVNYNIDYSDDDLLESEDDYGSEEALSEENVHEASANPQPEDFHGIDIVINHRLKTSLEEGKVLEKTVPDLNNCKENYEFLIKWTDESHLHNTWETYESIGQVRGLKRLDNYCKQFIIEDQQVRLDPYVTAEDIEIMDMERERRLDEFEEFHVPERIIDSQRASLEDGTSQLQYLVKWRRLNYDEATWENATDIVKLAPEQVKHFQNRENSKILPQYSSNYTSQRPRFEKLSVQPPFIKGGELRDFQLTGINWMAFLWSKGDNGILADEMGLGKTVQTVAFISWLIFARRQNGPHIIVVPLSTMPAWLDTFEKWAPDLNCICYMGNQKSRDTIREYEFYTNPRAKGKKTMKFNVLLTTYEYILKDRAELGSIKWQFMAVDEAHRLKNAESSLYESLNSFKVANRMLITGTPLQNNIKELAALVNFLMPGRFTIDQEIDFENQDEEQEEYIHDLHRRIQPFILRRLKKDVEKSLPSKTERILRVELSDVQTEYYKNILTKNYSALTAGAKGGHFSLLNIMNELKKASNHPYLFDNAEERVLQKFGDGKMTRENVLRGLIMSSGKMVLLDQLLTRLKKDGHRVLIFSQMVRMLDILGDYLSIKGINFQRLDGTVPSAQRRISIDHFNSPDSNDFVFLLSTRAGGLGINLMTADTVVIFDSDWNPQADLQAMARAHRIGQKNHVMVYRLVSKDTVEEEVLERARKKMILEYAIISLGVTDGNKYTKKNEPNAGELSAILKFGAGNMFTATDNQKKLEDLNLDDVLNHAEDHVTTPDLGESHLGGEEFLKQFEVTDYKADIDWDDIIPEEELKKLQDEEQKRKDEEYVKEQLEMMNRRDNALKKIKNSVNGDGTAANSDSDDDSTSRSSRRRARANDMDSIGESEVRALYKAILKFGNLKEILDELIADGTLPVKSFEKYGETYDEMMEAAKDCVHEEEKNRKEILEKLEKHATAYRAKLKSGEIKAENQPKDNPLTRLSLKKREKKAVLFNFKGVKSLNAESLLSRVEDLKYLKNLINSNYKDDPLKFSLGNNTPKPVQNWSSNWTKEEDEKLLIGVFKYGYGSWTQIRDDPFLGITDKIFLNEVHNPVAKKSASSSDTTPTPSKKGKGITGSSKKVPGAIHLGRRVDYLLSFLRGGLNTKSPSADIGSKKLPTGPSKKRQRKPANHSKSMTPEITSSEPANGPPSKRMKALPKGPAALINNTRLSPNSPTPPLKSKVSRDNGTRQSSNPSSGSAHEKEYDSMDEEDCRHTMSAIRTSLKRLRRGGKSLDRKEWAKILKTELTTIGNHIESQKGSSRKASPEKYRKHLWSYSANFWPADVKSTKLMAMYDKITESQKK

Protein translocase subunit SecA (Escherichia coli (strain K12)), sequence (P10408 whole entry): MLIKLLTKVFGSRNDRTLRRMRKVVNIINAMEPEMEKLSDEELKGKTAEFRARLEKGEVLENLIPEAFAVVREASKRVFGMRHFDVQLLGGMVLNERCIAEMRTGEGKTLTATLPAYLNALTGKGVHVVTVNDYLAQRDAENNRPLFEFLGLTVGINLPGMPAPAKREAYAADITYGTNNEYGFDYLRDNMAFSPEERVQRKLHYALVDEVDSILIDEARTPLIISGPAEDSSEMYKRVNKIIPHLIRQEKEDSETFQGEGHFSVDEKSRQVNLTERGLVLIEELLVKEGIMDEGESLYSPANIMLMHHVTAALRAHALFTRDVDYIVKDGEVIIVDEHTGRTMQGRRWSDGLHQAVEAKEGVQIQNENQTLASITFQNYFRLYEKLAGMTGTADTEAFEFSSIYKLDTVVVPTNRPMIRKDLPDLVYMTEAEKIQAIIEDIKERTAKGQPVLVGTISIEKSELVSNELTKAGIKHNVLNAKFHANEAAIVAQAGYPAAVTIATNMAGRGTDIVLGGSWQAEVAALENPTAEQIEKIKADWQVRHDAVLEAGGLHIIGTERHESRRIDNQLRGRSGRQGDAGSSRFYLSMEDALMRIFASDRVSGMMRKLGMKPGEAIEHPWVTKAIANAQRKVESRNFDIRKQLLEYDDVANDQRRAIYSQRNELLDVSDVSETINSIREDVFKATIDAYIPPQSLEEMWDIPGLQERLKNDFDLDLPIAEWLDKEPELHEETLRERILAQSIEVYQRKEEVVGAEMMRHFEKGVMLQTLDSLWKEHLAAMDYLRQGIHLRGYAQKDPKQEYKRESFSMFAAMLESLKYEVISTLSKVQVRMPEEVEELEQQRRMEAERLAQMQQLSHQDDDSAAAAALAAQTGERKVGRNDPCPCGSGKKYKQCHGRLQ
Sialic acid-binding Ig-like lectin 9 (Homo sapiens), sequence (Q9Y336 whole entry): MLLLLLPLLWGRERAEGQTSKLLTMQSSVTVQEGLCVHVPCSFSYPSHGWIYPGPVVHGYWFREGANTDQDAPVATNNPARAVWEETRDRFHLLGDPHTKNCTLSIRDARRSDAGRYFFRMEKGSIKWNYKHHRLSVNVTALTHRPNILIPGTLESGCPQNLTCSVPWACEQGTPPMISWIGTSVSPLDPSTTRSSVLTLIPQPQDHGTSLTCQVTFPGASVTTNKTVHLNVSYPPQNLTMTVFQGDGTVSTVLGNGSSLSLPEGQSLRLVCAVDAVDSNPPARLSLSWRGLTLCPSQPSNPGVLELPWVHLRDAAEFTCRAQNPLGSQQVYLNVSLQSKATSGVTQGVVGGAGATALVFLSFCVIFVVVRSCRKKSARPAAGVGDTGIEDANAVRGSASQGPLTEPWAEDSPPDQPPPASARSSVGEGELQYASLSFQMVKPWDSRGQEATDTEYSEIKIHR

## CS(=O)(=O)N1CCCN(C(=O)c2ccc(Cn3ccccc3=O)o2)CC1
[1]
  Percent Effect: 0.345%
[2]
  Percent Effect: 10.8%
[3]
  Percent Effect: -1.54%
[4]
  Percent Effect: -9.12%
[5]
  Percent Effect: -8.45%
[6]
  Percent Effect: 2.77%
[7]
  Percent Effect: 5.03%
[8]
  Percent Effect: 12.3%
[9]
  Percent Effect: 6.93%
[10]
  Percent Effect: 15.8%
[11]
  Percent Effect: -7.1%

## COCCN1CCC(NCc2cccc(F)c2)C1 (stereo not drawn)
[1]
  Percent Effect: -3.31%
[2]
  Percent Effect: 13%
[3]
  Percent Effect: -4.27%
[4]
  Percent Effect: 0.179%
[5]
  Percent Effect: -5.24%
[6]
  Percent Effect: -4.27%
[7]
  Percent Effect: 8.78%
[8]
  Percent Effect: 32.2%
[9]
  Percent Effect: 5.83%
[10]
  Percent Effect: 0%
[11]
  Percent Effect: -9.86%

## Cn1cc(C(=O)NCc2cn3c(n2)CN(Cc2ccccn2)CC3)cn1
[1]
  Percent Effect: -7.16%
[2]
  Percent Effect: 2.7%
[3]
  Percent Effect: 4.33%
[4]
  Percent Effect: -3.43%
[5]
  Percent Effect: 2.73%
[6]
  Percent Effect: 2.08%
[7]
  Percent Effect: -0.254%
[8]
  Percent Effect: -6.36%
[9]
  Percent Effect: 6.93%
[10]
  Percent Effect: 8.54%
[11]
  Percent Effect: -1.37%

## CCOc1nnc(CN2CCOC(CNc3cccnn3)C2)s1 (stereo not drawn)
[1]
  Percent Effect: -1.03%
[2]
  Percent Effect: 20.8%
[3]
  Percent Effect: -24.7%
[4]
  Percent Effect: -0.385%
[5]
  Percent Effect: 2.43%
[6]
  Percent Effect: -3.92%
[7]
  Percent Effect: 11.8%
[8]
  Percent Effect: 10.6%
[9]
  Percent Effect: 16.5%
[10]
  Percent Effect: 7.32%
[11]
  Percent Effect: -11.3%

## O=C(c1ccoc1)N1CC[C@@H]2O[C@H](COCc3ccccn3)CC[C@@H]21
[1]
  Percent Effect: 4.07%
[2]
  Percent Effect: 8.11%
[3]
  Percent Effect: 2.6%
[4]
  Percent Effect: -13.6%
[5]
  Percent Effect: -3.42%
[6]
  Percent Effect: 2.87%
[7]
  Percent Effect: 21.4%
[8]
  Percent Effect: 7.99%
[9]
  Percent Effect: 2.16%
[10]
  Percent Effect: 10.3%
[11]
  Percent Effect: -3.84%

## CN(C)C(=O)CO[C@H]1CN(Cc2ccc(F)cc2)[C@@H]2CCCO[C@H]12
[1]
  Percent Effect: -4.67%
[2]
  Percent Effect: 10.4%
[3]
  Percent Effect: 1.52%
[4]
  Percent Effect: 9.7%
[5]
  Percent Effect: 4.23%
[6]
  Percent Effect: 2.76%
[7]
  Percent Effect: 15.3%
[8]
  Percent Effect: -1.14%
[9]
  Percent Effect: 5.38%
[10]
  Percent Effect: 11.1%
[11]
  Percent Effect: -1.79%

## Cc1cccc(CNC2CCCc3c2cnn3C)c1 (stereo not drawn)
[1]
  Percent Effect: 2.29%
[2]
  Percent Effect: -5.41%
[3]
  Percent Effect: -6.19%
[4]
  Percent Effect: 5.27%
[5]
  Percent Effect: 5.38%
[6]
  Percent Effect: 0%
[7]
  Percent Effect: 3.6%
[8]
  Percent Effect: -2.08%
[9]
  Percent Effect: 0.493%
[10]
  Percent Effect: 6.17%
[11]
  Percent Effect: -2%

## CN(C)c1ncnc2c1CCN(CC1CCCC1)CC2
[1]
  Percent Effect: -3.48%
[2]
  Percent Effect: 5.41%
[3]
  Percent Effect: 5.95%
[4]
  Percent Effect: -2.79%
[5]
  Percent Effect: -3.81%
[6]
  Percent Effect: -4.14%
[7]
  Percent Effect: 15.1%
[8]
  Percent Effect: -8.91%
[9]
  Percent Effect: 4.32%
[10]
  Percent Effect: 15.4%
[11]
  Percent Effect: 1.8%
